Data as given in PubChem BioAssay (NCI).
About 79,000 compounds went through this panel and 15% of them were active in at least one assay; those are over-represented in the sample as a whole. A number with no mark means an inactive call. Calls of active or inactive are those of the source. Rule as the data show it: active = growth inhibition above about 70%; inactive = the rest.

Assays:
[1] = NCI Yeast Anticancer Drug Screen. Data for the rad52 strain (AID 147);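 also: 0% = growth of vehicle-treated control cultures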; conditions: S. cerevisiae rad52 mutant growth inhibition, active compounds read high
Method in brief: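 Genetically altered yeast (DNA damage repair defect) treated with compound; inhibition calculated relative to vehicle.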

[2] = NCI Yeast Anticancer Drug Screen. Data for the wt1 strain (AID 149);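 also: 0% = growth of vehicle-treated wt1 cultures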; conditions: S. cerevisiae wt1 strain (SPY 50644) growth inhibition, active compounds read high
Method in brief: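 Using yeast strain wt1, compound-induced growth inhibition was determined against vehicle-treated cultures.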

[3] = NCI Yeast Anticancer Drug Screen. Data for the rad50EPP+ strain (AID 151);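 also: 0% = growth of vehicle-treated control cultures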; conditions: S. cerevisiae rad50 mutant strain, active compounds read high
Method in brief: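 Strain rad50EPP+; compound exposure; % growth inhibition vs vehicle.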

[4] = NCI Yeast Anticancer Drug Screen. Data for the mgt1 strain (AID 153); conditions: S. cerevisiae mgt1 mutant growth inhibition, active compounds read high
Method in brief: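 Read-out: yeast growth inhibition vs vehicle control. Strain mgt1, drawn from a panel altered in DNA damage repair or cell cycle control.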

[5] = NCI Yeast Anticancer Drug Screen. Data for the rad50 strain (AID 155);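 also: 0% = growth of vehicle-only cultures of the same strain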; conditions: S. cerevisiae rad50 strain growth inhibition, active compounds read high
Method in brief: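 Relative growth inhibition (compound vs vehicle) was measured in yeast with a defined repair-gene alteration.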

[6] = NCI Yeast Anticancer Drug Screen. Data for the mec2-1 strain (AID 157); conditions: S. cerevisiae mec2-1 strain, active compounds read high
Method in brief: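 Cells of the genetically defined mec2-1 yeast strain are incubated with test compound. Inhibition of growth is calculated against vehicle-treated controls.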

[7] = NCI Yeast Anticancer Drug Screen. Data for the rad14 strain (AID 159);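 also: 0% = growth of vehicle-treated control cultures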; conditions: S. cerevisiae rad14 strain growth inhibition, active compounds read high
Method in brief: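 Screen for anticancer potential: a yeast strain altered in DNA damage repair is grown with compound, and reduced growth is quantified against vehicle controls.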

[8] = NCI Yeast Anticancer Drug Screen. Data for the sgs1 mgt1 strain (AID 161);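 also: 0% = growth of cultures given vehicle only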; conditions: S. cerevisiae sgs1 mgt1 strain, active compounds read high
Method in brief: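 Inhibition of yeast growth, normalised to vehicle-treated controls, is reported for a strain bearing genetic alterations in DNA damage repair.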

[9] = NCI Yeast Anticancer Drug Screen. Data for the CLN2oe strain (AID 163);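 also: 0% = growth of vehicle-only control cultures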; conditions: S. cerevisiae CLN2oe strain, active compounds read high
Method in brief: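 Strain altered in cell-cycle control, incubated with compound; growth compared to solvent-treated controls.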

[10] = NCI Yeast Anticancer Drug Screen. Data for the cln2 rad14 strain (AID 165);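 also: 0% = growth equal to vehicle treated cultures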; conditions: S. cerevisiae cln2 rad14 strain, active compounds read high
Method in brief: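 The screen exposed genetically defined yeast (cln2 rad14) to test compounds and scored growth inhibition relative to vehicle-treated controls.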

[11] = NCI Yeast Anticancer Drug Screen. Data for the wt2 strain (AID 169);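 also: 0% = growth of vehicle-treated yeast cultures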; conditions: S. cerevisiae wt2 strain growth inhibition, active compounds read high
Method in brief: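 Steps: yeast strain treated with compound; growth recorded; inhibition calculated relative to cultures given vehicle alone.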

[12] = NCI Yeast Anticancer Drug Screen. Data for the mlh1 strain (AID 171);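 also: 0% = growth of vehicle-treated control cultures of the same strain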; conditions: S. cerevisiae mlh1 strain growth inhibition, active compounds read high
Method in brief: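 Yeast screen: mutant strain plus compound, growth scored against vehicle control wells.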

[13] = NCI Yeast Anticancer Drug Screen. Data for the sgs1 strain (AID 173);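 also: 0% = growth of vehicle-only control cultures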; conditions: S. cerevisiae sgs1 mutant, active compounds read high
Method in brief: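 Inhibition of yeast growth served as the measure. The mutant strain was treated with each compound, and growth was normalised to cultures receiving vehicle alone.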

[14] = NCI Yeast Anticancer Drug Screen. Data for the mlh1 rad18 strain (AID 175); conditions: S. cerevisiae mlh1 rad18 strain growth inhibition, active compounds read high
Method in brief: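 Compound-treated yeast growth, normalised to vehicle controls. Strain bears defined DNA repair mutations.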

[15] = NCI Yeast Anticancer Drug Screen. Data for the bub3 strain (AID 167); conditions: S. cerevisiae bub3 mutant strain, active compounds read high
Method in brief: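 Screening used yeast with an engineered genetic alteration affecting cell cycle control. Compound-exposed cultures were compared with vehicle cultures, and reduced growth was taken as inhibition.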

[16] = at 5.0 µM (retest, dose inferred, filed as 0.5)
[17] = at 50.0 µM (retest, dose inferred, filed as 5.0)

## CCN(CC)CCBr
[1]; at 1.2 µM
  growth inhibition: 1%
[1]; at 3.7 µM
  growth inhibition: 4%
[1]; at 11.0 µM
  growth inhibition: 12%
[1]; at 33.0 µM
  growth inhibition: 43%
[1]; at 100.0 µM
  growth inhibition: 82% (active)
[2]; at 1.2 µM
  growth inhibition: -1%
[2]; at 3.7 µM
  growth inhibition: 1%
[2]; at 11.0 µM
  growth inhibition: -6%
[2]; at 33.0 µM
  growth inhibition: -4%
[2]; at 100.0 µM
  growth inhibition: -8%
[3]; at 1.2 µM
  growth inhibition: 2%
[3]; at 3.7 µM
  growth inhibition: 6%
[3]; at 11.0 µM
  growth inhibition: 27%
[3]; at 33.0 µM
  growth inhibition: 68%
[3]; at 100.0 µM
  growth inhibition: 92% (active)
[4]; at 1.2 µM
  growth inhibition: -2%
[4]; at 3.7 µM
  growth inhibition: 0%
[4]; at 11.0 µM
  growth inhibition: -1%
[4]; at 33.0 µM
  growth inhibition: -1%
[4]; at 100.0 µM
  growth inhibition: -2%
[5]; at 1.2 µM
  growth inhibition: 0%
[5]; at 3.7 µM
  growth inhibition: -38%
[5]; [16]
  growth inhibition: 9%
[5]; at 11.0 µM
  growth inhibition: 13%
[5]; at 33.0 µM
  growth inhibition: 53%
[5]; [17]
  growth inhibition: 65%
[5]; at 50.0 µM
  growth inhibition: 70.2% (active)
[5]; at 100.0 µM
  growth inhibition: 89% (active)
[6]; at 1.2 µM
  growth inhibition: -1%
[6]; at 3.7 µM
  growth inhibition: 0%
[6]; [16]
  growth inhibition: -9%
[6]; at 11.0 µM
  growth inhibition: 3%
[6]; at 33.0 µM
  growth inhibition: 1%
[6]; [17]
  growth inhibition: 7%
[6]; at 50.0 µM
  growth inhibition: -12.4%
[6]; at 100.0 µM
  growth inhibition: 28%
[7]; at 1.2 µM
  growth inhibition: -1%
[7]; at 3.7 µM
  growth inhibition: -1%
[7]; at 11.0 µM
  growth inhibition: -1%
[7]; at 33.0 µM
  growth inhibition: -1%
[7]; at 100.0 µM
  growth inhibition: 7%
[8]; [16]
  growth inhibition: 4%
[8]; [17]
  growth inhibition: 38%
[8]; at 50.0 µM
  growth inhibition: 37.5%
[9]; at 1.2 µM
  growth inhibition: 0%
[9]; at 3.7 µM
  growth inhibition: -5%
[9]; at 11.0 µM
  growth inhibition: -5%
[9]; at 33.0 µM
  growth inhibition: -7%
[9]; at 100.0 µM
  growth inhibition: -4%
[10]; [16]
  growth inhibition: -2%
[10]; [17]
  growth inhibition: 1%
[10]; at 50.0 µM
  growth inhibition: 1.5%
[11]; at 1.2 µM
  growth inhibition: -1%
[11]; at 3.7 µM
  growth inhibition: 6%
[11]; at 11.0 µM
  growth inhibition: 0%
[11]; at 33.0 µM
  growth inhibition: -3%
[11]; at 100.0 µM
  growth inhibition: -3%
[12]; at 1.2 µM
  growth inhibition: -1%
[12]; at 3.7 µM
  growth inhibition: -1%
[12]; at 11.0 µM
  growth inhibition: -1%
[12]; at 33.0 µM
  growth inhibition: -2%
[12]; at 100.0 µM
  growth inhibition: -1%
[13]; at 1.2 µM
  growth inhibition: 0%
[13]; at 3.7 µM
  growth inhibition: 4%
[13]; at 11.0 µM
  growth inhibition: 15%
[13]; at 33.0 µM
  growth inhibition: 42%
[13]; at 100.0 µM
  growth inhibition: 73% (active)
[14]; [16]
  growth inhibition: 5%
[14]; [17]
  growth inhibition: 15%
[14]; at 50.0 µM
  growth inhibition: 19.9%

## C[C@]12CCC(=O)C=C1CC[C@@H]1C2CC[C@@]2(C)C1CC[C@@H]2OC(=O)C12OC1CCC2=O (stereo not given in full)
[1]; at 1.2 µM
  growth inhibition: 0%
[1]; at 3.7 µM
  growth inhibition: 23%
[1]; at 11.0 µM
  growth inhibition: 37%
[1]; at 33.0 µM
  growth inhibition: 83% (active)
[1]; at 100.0 µM
  growth inhibition: 96% (active)
[2]; at 1.2 µM
  growth inhibition: -2%
[2]; at 3.7 µM
  growth inhibition: -9%
[2]; at 11.0 µM
  growth inhibition: 8%
[2]; at 33.0 µM
  growth inhibition: 66%
[2]; at 100.0 µM
  growth inhibition: 96% (active)
[3]; at 1.2 µM
  growth inhibition: 9%
[3]; at 3.7 µM
  growth inhibition: 25%
[3]; at 11.0 µM
  growth inhibition: 69%
[3]; at 33.0 µM
  growth inhibition: 94% (active)
[3]; at 100.0 µM
  growth inhibition: 97% (active)
[4]; at 1.2 µM
  growth inhibition: -8%
[4]; at 3.7 µM
  growth inhibition: -11%
[4]; at 11.0 µM
  growth inhibition: 27%
[4]; at 33.0 µM
  growth inhibition: 92% (active)
[4]; at 100.0 µM
  growth inhibition: 97% (active)
[5]; at 1.2 µM
  growth inhibition: -15%
[5]; at 3.7 µM
  growth inhibition: -4%
[5]; [16]
  growth inhibition: -16%
[5]; at 11.0 µM
  growth inhibition: 29%
[5]; at 33.0 µM
  growth inhibition: 79% (active)
[5]; [17]
  growth inhibition: 87% (active)
[5]; at 50.0 µM
  growth inhibition: 86.2% (active)
[5]; at 100.0 µM
  growth inhibition: 95% (active)
[6]; at 1.2 µM
  growth inhibition: 5%
[6]; at 3.7 µM
  growth inhibition: 14%
[6]; [16]
  growth inhibition: 6%
[6]; at 11.0 µM
  growth inhibition: 33%
[6]; at 33.0 µM
  growth inhibition: 90% (active)
[6]; [17]
  growth inhibition: 86% (active)
[6]; at 50.0 µM
  growth inhibition: 88.8% (active)
[6]; at 100.0 µM
  growth inhibition: 97% (active)
[7]; at 1.2 µM
  growth inhibition: -9%
[7]; at 3.7 µM
  growth inhibition: -11%
[7]; at 11.0 µM
  growth inhibition: 5%
[7]; at 33.0 µM
  growth inhibition: 75% (active)
[7]; at 100.0 µM
  growth inhibition: 96% (active)
[8]; [16]
  growth inhibition: 8%
[8]; [17]
  growth inhibition: 93% (active)
[8]; at 50.0 µM
  growth inhibition: 88.7% (active)
[9]; at 1.2 µM
  growth inhibition: 10%
[9]; at 3.7 µM
  growth inhibition: 12%
[9]; at 11.0 µM
  growth inhibition: 14%
[9]; at 33.0 µM
  growth inhibition: 39%
[9]; at 100.0 µM
  growth inhibition: 96% (active)
[10]; [16]
  growth inhibition: 39%
[10]; [17]
  growth inhibition: 67%
[10]; at 50.0 µM
  growth inhibition: 65.1%
[15]; at 1.2 µM
  growth inhibition: 1%
[15]; at 3.7 µM
  growth inhibition: 23%
[15]; [16]
  growth inhibition: 27%
[15]; at 11.0 µM
  growth inhibition: 45%
[15]; at 33.0 µM
  growth inhibition: 79% (active)
[15]; [17]
  growth inhibition: 96% (active)
[15]; at 50.0 µM
  growth inhibition: 84.5% (active)
[15]; at 100.0 µM
  growth inhibition: 96% (active)
